The source made the active and inactive calls. The calls were made as follows: active = hit-call score of the fitted dose curve at least 0.9, where 1 is the maximum; inactive = score below 0.9.
Tests used:
[1] = BSK_CASM3C_SRB: Viability Assessment in the BioMAP Diversity Plus: CASM3C Assay (AID 2283050); conditions: primary human coronary artery smooth muscle cells;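 also: total protein by SRB staining as cytotoxicity measure in parallel cultures; cells exposed to compound for 24 h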
[2] = read-out: Thrombomodulin, THBD (gene 7056); assay: BSK_CASM3C_Thrombomodulin: BioMAP Diversity Plus: CASM3C Assay for Thrombomodulin Biomarker Activity (AID 2283051); conditions: primary human coronary artery smooth muscle cells; actives raise or lower the signal;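 also: thrombomodulin protein level measured by ELISA 24 h after dosing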
[3] = read-out: Tissue Factor, F3 (gene 2152); assay: BSK_CASM3C_TissueFactor: BioMAP Diversity Plus: CASM3C Assay for Tissue Factor Biomarker Activity (AID 2283052); conditions: primary human coronary artery smooth muscle cells; actives raise or lower the signal;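 also: cell surface tissue factor protein level read by ELISA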
[4] = read-out: Urokinase-type plasminogen activator receptor (uPAR), PLAUR (gene 5329); assay: BSK_CASM3C_uPAR: BioMAP Diversity Plus: CASM3C Assay for Urokinase-type plasminogen activator receptor (uPAR) Biomarker Activity (AID 2283054); conditions: primary human coronary artery smooth muscle cells; actives raise or lower the signal;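 also: cell-surface uPAR protein level quantified by ELISA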
[5] = read-out: Vascular cell adhesion molecule 1 (VCAM1), VCAM1 (gene 7412); assay: BSK_CASM3C_VCAM1: BioMAP Diversity Plus: CASM3C Assay for Vascular cell adhesion molecule 1 (VCAM1) Biomarker Activity (AID 2283055); conditions: primary human coronary artery smooth muscle cells; actives raise or lower the signal;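 also: VCAM-1 protein level quantified by ELISA on the cells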
[6] = read-out: Collagen III, COL3A1 (gene 1281); assay: BSK_hDFCGF_CollagenIII: BioMAP Diversity Plus: hDFCGF Assay for Collagen III Biomarker Activity (AID 2283056); conditions: primary human foreskin fibroblasts; actives raise or lower the signal
How it was run: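 ELISA read-out of collagen III from human skin fibroblast cultures sampled 24 h post-dosing. Values were derived by bidirectional fitting relative to the DMSO vehicle control.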

[7] = read-out: Epidermal growth factor receptor (EGFR), EGFR (gene 1956); assay: BSK_hDFCGF_EGFR: BioMAP Diversity Plus: hDFCGF Assay for Epidermal growth factor receptor (EGFR) Biomarker Activity (AID 2283057); conditions: primary human foreskin fibroblasts; actives raise or lower the signal
How it was run: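 Cell-based multiplexed assay in primary human foreskin fibroblasts. EGFR is read by ELISA 24 h after treatment and compared with DMSO controls.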

[8] = read-out: Interleukin-8 (IL8), CXCL8 (gene 3576); assay: BSK_hDFCGF_IL8: BioMAP Diversity Plus: hDFCGF Assay for Interleukin-8 (IL8) Biomarker Activity (AID 2283058); conditions: primary human foreskin fibroblasts; actives raise or lower the signal
How it was run: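 Cells used are human skin primary fibroblasts. Chemical is added, cultures run 24 h, then IL-8 is quantified by ELISA, and gain or loss versus DMSO control is fitted in both directions.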

[9] = BSK_hDFCGF_Proliferation: Cell Proliferation Assessment in the BioMAP Diversity Plus: hDFCGF Assay (AID 2283059); conditions: primary human foreskin fibroblasts;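 also: curves fitted for both rise and fall of signal versus DMSO baseline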
How it was run: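 Total protein read at 560 nm after 0.1% SRB staining of TCA-fixed human skin fibroblasts, […]. Activity is fitted in both directions relative to DMSO as baseline.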

Measured: AC50

CCOP(=O)(OCC)Oc1nc(Cl)c(Cl)cc1Cl
active: [2] 0.297 µM | [6] 3.97 µM | [9] 12 µM
inactive: all other assays above

CC(C)C1(C)N=C(c2ncccc2C(=O)O)NC1=O (stereo unspecified)
inactive: all assays above

O=C1C2CC=CCC2C(=O)N1SC(Cl)(Cl)Cl (stereo unspecified)
active: [1] 29.5 µM | [2] 4.74 µM | [4] 32.2 µM | [5] 22.5 µM | [6] 6.44 µM | [7] 5.78 µM | [8] 12.1 µM | [9] 1.85 µM
inactive: [3]

Nc1c(Cl)c(F)nc(OCC(=O)O)c1Cl
inactive: all assays above

CC1(C)CON(Cc2ccccc2Cl)C1=O
inactive: all assays above

CCOP(=S)(OCC)Oc1nc(Cl)n(C(C)C)n1
inactive: all assays above

N#CN=C1SCCN1Cc1ccc(Cl)nc1
inactive: all assays above

Clc1nc(Cl)nc(Nc2ccccc2Cl)n1
active: [9] 27.8 µM
inactive: all other assays above

C=CCOC(=O)C(C)(C)OC(=O)c1cc(-n2c(=O)cc(C(F)(F)F)n(C)c2=O)ccc1Cl
active: [4] 0.984 µM | [7] 0.98 µM
inactive: all other assays above

COC(=O)NC(=S)Nc1ccccc1NC(=S)NC(=O)OC
active: [9] 29.8 µM
inactive: all other assays above

Nc1cnn(-c2ccccc2)c(=O)c1Cl
inactive: all assays above

CNC(=O)Oc1cccc2ccccc12
active: [9] 13.9 µM
inactive: all other assays above

CO/N=C(/C1=NOCCO1)c1ccccc1Oc1ncnc(Oc2ccccc2Cl)c1F
active: [9] 26.7 µM
inactive: all other assays above

CCCC(=NOCC)C1=C(O)CC(CC(C)SCC)CC1=O (stereo unspecified)
inactive: all assays above

CCOc1nc(C(Cl)(Cl)Cl)ns1
inactive: all assays above

CC(C)Nc1nc(Cl)nc(NC(C)C)n1
active: [4] 13.6 µM
inactive: all other assays above

O=C(O)c1c(Cl)ccc2cc(Cl)cnc12
inactive: all assays above

COC(=O)c1c(C(F)F)nc(C(F)(F)F)c(C2=NCCS2)c1CC(C)C
active: [2] 18 µM
inactive: all other assays above

Nc1c(Cl)c(Cl)nc(C(=O)O)c1Cl
inactive: all assays above
